# Structures can show the parent of a compound that is named as a salt.
# How the values were obtained:
# Assay in all cases: Euclidean distance of Cell Painting phenotypic profile (signed KS, 77 features) to DMSO centroid (dimensionless distance); 5 or 10 uM (library dependent); higher = stronger phenotypic change vs DMSO (phenoactivity)
# Conditions in all cases: 48 h
# 786-O = system: 786-O
# In short: (§1)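 Phenoactivity is computed as Euclidean distance to the median vehicle profile. The profiles, drawn from 77 Harmony features scored as signed Kolmogorov-Smirnov statistics versus same-plate vehicle wells, were corrected for plate position, correlation-weighted and replicate-averaged at the top dose. Stained cells were imaged confocally at 20X (9 fields/well) after 48 h with library compounds at 10 or 5 uM, 0.1% DMSO final, in five cancer lines and a healthy fibroblast line.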
# A549 = system: A549
# In short: as §1
# DU145 = system: DU145
# In short: as §1
# FB = system: FB
# In short: as §1
# HEPG2 = system: HEPG2
# In short: as §1
# OVCAR4 = system: OVCAR4
# In short: as §1
Structure (SMILES),Euclidean distance (786-O),Euclidean distance (A549),Euclidean distance (DU145),Euclidean distance (FB),Euclidean distance (HEPG2),Euclidean distance (OVCAR4)
CN(C)C(=O)C(CCN1CCC(O)(c2ccc(Cl)cc2)CC1)(c1ccccc1)c1ccccc1 [Loperamide HCl],1.64,2.14,1.81,1.85,2.35,1.42
CC(C)[C@H](C(=O)Nc1ccc(C(=O)NO)cc1)c1ccccc1,3.25,4.55,3.1,4.34,4.16,3.22
CN1CCC(NC(=O)c2cc(-c3c(O)cc(O)cc3Oc3ccc([N+](=O)[O-])cc3)on2)CC1,2.95,3.28,3.66,3.37,5.17,3.04
N#CC(c1ccc(Cl)cc1)c1c(Cl)cc(-n2ncc(=O)[nH]c2=O)cc1Cl (configuration not stated) [Diclazuril],1.07,1.53,0.762,1.53,2.11,1.22
O=C(Cn1ccnc1[N+](=O)[O-])NCc1ccccc1 [Benznidazole],1.16,1.1,1.58,1.03,0.581,1.14
COC(=O)Nc1ccc(-c2nc(N3CCOCC3)c3cnn(C4CCN(C(=O)OC)CC4)c3n2)cc1,1.52,2.8,1.17,2.27,1.92,4
COc1cc2ncnc(Oc3cccc(NC(=O)Nc4cc(C(C)(C)C(F)(F)F)on4)c3)c2cc1OC,0.889,2.41,1.19,1.02,0.923,1.88
CC/C(=C(/CC)c1ccc(O)cc1)c1ccc(O)cc1 [Diethylstilbestrol],0.795,0.688,0.96,0.826,0.721,0.682
COc1cc2c(Nc3ccc(NC(=O)c4ccccc4)cc3)ncnc2cc1OCCCN1CCOCC1,2.71,3.81,3.11,2.7,1.92,3.02
CC(C)N(CCCNC(=O)Nc1ccc(C(C)(C)C)cc1)C[C@H]1O[C@@H](n2ccc3c(N)ncnc32)[C@H](O)[C@@H]1O,1.04,0.769,0.92,1.18,0.5,0.755
O=C1Nc2ccccc2C1=O [Isatin],0.739,1.21,1.26,1.29,1.03,1.39
C=CC(=O)Nc1ccc2ncnc(Nc3ccc(OCc4cccc(F)c4)c(Cl)c3)c2c1,2.14,1.92,1.99,2.48,1.03,3.41
Cc1ccc(Sc2cncc3sc(C(N)=O)cc23)cc1,1.1,1.05,0.78,1.61,1.24,0.995
CC(=O)/N=c1/sc(S(N)(=O)=O)nn1C [Methazolamide],1.32,0.988,0.818,0.885,0.858,1.5
NC(=O)[C@@H]1CC[C@@H]2CN1C(=O)N2OS(=O)(=O)O [Avibactam sodium],1.03,0.85,0.722,0.925,0.607,1.24
CSCC[C@H](N)C(=O)O [L-methionine],1.08,0.829,1.25,0.928,0.685,1.71
O=C(Nc1ccncc1)c1cc([N+](=O)[O-])ccc1Cl,1.2,0.794,2.19,0.879,1.09,2.04
Cc1cn[nH]c1 [Fomepizole],0.803,0.542,1.4,0.868,1.97,0.897
CC1(C)S[C@@H]2[C@H](NC(=O)C(c3ccccc3)S(=O)(=O)O)C(=O)N2[C@H]1C(=O)O (some centres not stated) [Sulbenicillin Sodium],0.75,0.447,1.14,1.28,0.601,1.09
CC1(C)S[C@@H]2[C@H](NC(=O)[C@H](N)c3ccc(O)cc3)C(=O)N2[C@H]1C(=O)O [Amoxicillin],1.02,1.01,0.78,0.837,0.318,1.22
O=C(OC[C@H]1O[C@@H](OC(=O)c2cc(O)c(O)c(OC(=O)c3cc(O)c(O)c(O)c3)c2)[C@H](OC(=O)c2cc(O)c(O)c(OC(=O)c3cc(O)c(O)c(O)c3)c2)[C@@H](OC(=O)c2cc(O)c(O)c(OC(=O)c3cc(O)c(O)c(O)c3)c2)[C@@H]1OC(=O)c1cc(O)c(O)c(OC(=O)c2cc(O)c(O)c(O)c2)c1)c1cc(O)c(O)c(OC(=O)c2cc(O)c(O)c(O)c2)c1 [Tannic acid],0.956,1.44,1.47,1.45,1.43,1.05
NC(=O)c1ccc(-c2nc(-c3ccccn3)c(-c3ccc4c(c3)OCO4)[nH]2)cc1,1.59,2.49,1.48,1.91,2.52,2.61
CCCCCCCCCC(=O)CC(O)S(=O)(=O)O (configuration not stated) [Sodium Houttuyfonate],1.45,0.727,1.5,0.985,1.06,1.66
Cc1nnc(SCC2=C(C(=O)O)N3C(=O)[C@@H](NC(=O)Cn4cnnn4)[C@H]3SC2)s1 [Cefazolin Sodium],0.929,0.587,0.958,0.961,1.06,1.27
CC(C)(C)OC(=O)N[C@H]1CCCCC/C=C\[C@@H]2C[C@@]2(C(=O)NS(=O)(=O)C2CC2)NC(=O)[C@@H]2C[C@@H](OC(=O)N3Cc4cccc(F)c4C3)CN2C1=O [Danoprevir (ITMN-191)],1.4,0.94,1.41,1.19,2.24,1.69
Cc1ccccc1C(OCCN(C)C)c1ccccc1 (configuration not stated) [Orphenadrine Citrate],1.08,0.794,1.23,0.881,2.08,1.07
CC1CCN(CC[C@H]2CCCN2S(=O)(=O)c2cccc(O)c2)CC1,0.546,0.904,0.705,1.11,1.48,0.827
